“And” between values parts separate entries of the source, which are not always exact repeats. Equal entries are not always repeated. The source made the active and inactive calls. Cut-off read from the data, not from the text of the source, unless noted: active = parasite load remaining mostly below about 12% (no sharp cut-off); inactive = mostly above about 10%.
Legend:
[1] = Wnt pathway potentiators raising nuclear beta-catenin – imaging, WNT3A-conditioned medium, mouse C2C12, NPC library, primary screen (AID 1117326; in the data active = nuclear beta-catenin stimulation mostly above about 4.2%, no sharp cut-off; inactive = mostly below about 10%); details: stronger effect = higher value
[2] = stimulators of insulin release from INS-1E, primary screen, cell-based, 5 mM glucose, NPC library (AID 1117329;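 active = compound raises insulin release from rat beta cells at 5 mM glucose, no numeric limit stated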); details: rat INS-1E insulin secretion, at 10 µM, stronger effect = higher value
[3] = growth inhibition of GSK3B-pretreated HCT116 cells – cell-based, CellTiter-Glo, 0.2 to 20 µM (AID 1117336;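 active = compounds lowering colon cancer cell viability after pretreatment blocking the GSK3B kinase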); details: HCT116 viability after GSK3B inhibitor, at 20 µM, stronger effect = higher value
[4] = inhibition of endothelial tube formation, primary screen, imaging, VEGF stimulated, CD31 staining, tube area, NPC library (AID 1117340;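 active = compound that reduces growth-factor-driven endothelial tube area in a mixed cell culture, no cutoff stated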); details: VEGF-stimulated ADSC/ECFC co-culture, at 10 µM, stronger effect = higher value
[5] = GLP1 release stimulators, primary, NCI-H716, NPC library (AID 1117341;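 active = compound raises GLP1 secretion from the human gut endocrine cells, with no numeric limit stated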); details: NCI-H716 cells, at 10 µM, stronger effect = higher value
[6] = HCT116 colon cancer cell growth inhibition, primary screen, CellTiter-Glo luminescence, NPC library (AID 1117342;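 active = compounds that lower survival of HCT116 colon cancer cells in the luminescence readout, no numeric limit stated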); details: at 20 µM (top of the series)
[7] = reduced SW480 viability measured with CellTiter-Glo, NPC library, primary (AID 1117343;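 active = compounds that lower viability of the colon cancer cells in the luminescence readout, with no numeric limit stated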); details: CellTiter-Glo luminescence; at 20 µM (top of the series)
[8] = NPC library primary testing for decreased DLD-1 cell viability via CellTiter-Glo (AID 1117346;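 active = compounds that lower survival of DLD-1 colon cancer cells in the luminescence readout, no cutoff given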); details: DLD-1 viability, CellTiter-Glo luminescence; at 20 µM (top of the series)
[9] = biological target: 6-phosphogluconate dehydrogenase, decarboxylating (Homo sapiens) (UniProt P52209); experiment: inhibition of human phosphogluconate dehydrogenase – biochemical, recombinant enzyme, NADPH absorbance, primary screen (AID 1159550;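 active = at least 20% inhibition of 6-phosphogluconate dehydrogenase activity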); details: recombinant 6PGD, NADPH absorbance 341 nm; at 10 µM; stronger effect = higher value
[10] = EMT-state selective cytotoxicity in co-culture – imaging, PC-3E GFP, TEM4-18 mCherry, primary screen (AID 1345086;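 active = compounds killing one labelled cell type while sparing the other, by normalised counts and ratio limits, not self-fluorescent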;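 for all read-outs here: cells exposed to compound for 72 h before imaging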;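 for red/green cell ratio (normalised): normalised mesenchymal count divided by normalised epithelial count so high means epithelial killing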); details: PC-3E GFP / TEM4-18 mCherry co-culture, imaging cell counts, at 1 µM; for red/green cell ratio (normalised): actives lie on both sides
[11] = viability loss with induced miR-34 in A549 – imaging, A549 dox-inducible miR-34, nuclei and caspase counts, primary screen (AID 1347080;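 active = compounds whose cell count with miR-34 switched on is under 0.7 times the count with it off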); details: A549 miR-34 inducible, Hoechst nuclei count, 48 h
[12] = biological target: NAD(+) hydrolase SARM1 (Homo sapiens) (UniProt Q6SZW1); experiment: blocking NAD cleavage by SARM1 SAM-TIR – cell lysate, NAD-Glo luminescence (AID 1508614;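 active = compound whose remaining NAD level is above about 45 nM, limit read from the data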;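 note: higher remaining NAD means stronger inhibition of SARM1 NADase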); details: SAM-TIR HEK293T lysate NADase, at 1 µM, stronger effect = higher value
[13] = biological target: Mitogen-activated protein kinase 7 (Homo sapiens) (UniProt Q13164); experiment: Gal4-ERK5 driven luciferase induction – cell-based, HTS, primary screen (AID 1508626;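 active = luciferase signal above three times the same-plate solvent-only control wells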;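 note: luciferase driven by Gal4-ERK5 fusion binding five Gal4 sites before minimal TATA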); details: HeLa Gal4-ERK5 transactivation, 18 h, at 5 µM, stronger effect = higher value
[14] = system: Aerobactin synthetase IucA (Klebsiella pneumoniae hvKP1); experiment: IucA enzyme inhibition, primary screen, biochemical, Spectrum library (AID 1346200; call rule not given here;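 note: 100% = wells without compound and 0% = wells lacking enzyme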); details: malachite green pyrophosphate, A620, at 8 µM, stronger effect = lower value
[15] = yeast 75Q aggregation reduction – 75Q-TubU reporter (AID 1593); details: Yeast 75Q polyglutamine aggregation reporter
[16] = blockers of cytochrome c efflux from mitochondria – biochemical, purified mitochondria (AID 1603); details: stronger effect = lower value;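 note: mouse liver mitochondria challenged with calcium chloride; signal normalized to the plate average as 100%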
[17] = polyglutamine aggregate formation blockers (AID 1604); details: polyglutamine-induced protein aggregation inhibition assay; stronger effect = higher value; tested at 2.5 µM
[18] = P. berghei load reduction in hepatocytes – cell-based, HepG2, luciferase luminescence, HepG2 viability, primary screen (AID 624349);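 note: 100% = mean of DMSO negative control wells on the same plate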; details: P. berghei liver stage in HepG2, luciferase luminescence, concentration not given here; parasite load remaining: stronger effect = lower value; viability: measured here: HepG2 viability without parasites
[19] = MELAS cybrid and Rieske KO viability enhancers – cell-based, MELAS cybrids, Rieske KO mouse fibroblasts, CellTiter-Glo, primary screen (AID 1508586;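 active = mean z-score across replicates of 1.96 or higher in either the MELAS or the Rieske mutant cell line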;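 note: z relative to plate mean and SD of compound and empty wells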); details: low glucose
[20] = galactose survival enhancers in mitochondrial complex I cybrids – cell-based, galactose medium, ATP luminescence, primary screen (AID 1645843;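 active = z-score of at least 1.8 in each of two replicates, scored against plate mean and spread of sample wells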;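 note: positive z means more ATP and so rescue of galactose-driven cybrid death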); details: complex I mutant cybrid cells, 72 h, stronger effect = higher value
[21] = measured here: epithelial PC-3E GFP cell survival
[22] = measured here: mesenchymal TEM4-18 mCherry cell survival
[23] = measured here: relative caspase fold change +Dox/-Dox
[24] = measured here: total cells with miR-34 induction, stronger effect = lower value
[25] = measured here: total cells without miR-34 induction
[26] = MELAS cybrid survival, CellTiter-Glo 48 h, stronger effect = higher value
[27] = Rieske KO mouse fibroblast survival, CellTiter-Glo 72 h

Sequence of Mitogen-activated protein kinase 7 (Homo sapiens) (Q13164 whole entry, looked up, the tested form may be a part): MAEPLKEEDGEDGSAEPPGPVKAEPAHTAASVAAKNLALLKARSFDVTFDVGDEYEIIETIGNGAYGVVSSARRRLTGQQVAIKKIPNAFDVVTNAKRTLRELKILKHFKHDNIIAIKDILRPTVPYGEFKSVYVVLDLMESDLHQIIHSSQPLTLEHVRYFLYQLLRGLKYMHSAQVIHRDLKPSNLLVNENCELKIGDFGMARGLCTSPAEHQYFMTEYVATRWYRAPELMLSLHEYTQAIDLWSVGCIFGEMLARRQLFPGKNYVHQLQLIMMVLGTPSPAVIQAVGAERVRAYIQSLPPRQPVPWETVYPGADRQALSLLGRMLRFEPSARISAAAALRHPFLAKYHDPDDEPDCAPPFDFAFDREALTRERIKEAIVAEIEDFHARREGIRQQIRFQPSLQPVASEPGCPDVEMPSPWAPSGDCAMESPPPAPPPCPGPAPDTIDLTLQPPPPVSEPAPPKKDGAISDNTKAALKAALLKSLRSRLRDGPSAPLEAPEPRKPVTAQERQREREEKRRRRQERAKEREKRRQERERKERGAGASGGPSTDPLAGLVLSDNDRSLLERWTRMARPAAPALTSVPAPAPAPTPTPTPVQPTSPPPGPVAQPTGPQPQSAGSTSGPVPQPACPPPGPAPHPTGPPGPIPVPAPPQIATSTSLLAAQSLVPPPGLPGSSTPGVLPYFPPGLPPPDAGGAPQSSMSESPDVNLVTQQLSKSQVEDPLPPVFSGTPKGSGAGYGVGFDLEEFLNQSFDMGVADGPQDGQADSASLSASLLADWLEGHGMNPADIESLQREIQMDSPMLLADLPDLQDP
Sequence of 6-phosphogluconate dehydrogenase, decarboxylating (Homo sapiens) (P52209 whole entry, looked up): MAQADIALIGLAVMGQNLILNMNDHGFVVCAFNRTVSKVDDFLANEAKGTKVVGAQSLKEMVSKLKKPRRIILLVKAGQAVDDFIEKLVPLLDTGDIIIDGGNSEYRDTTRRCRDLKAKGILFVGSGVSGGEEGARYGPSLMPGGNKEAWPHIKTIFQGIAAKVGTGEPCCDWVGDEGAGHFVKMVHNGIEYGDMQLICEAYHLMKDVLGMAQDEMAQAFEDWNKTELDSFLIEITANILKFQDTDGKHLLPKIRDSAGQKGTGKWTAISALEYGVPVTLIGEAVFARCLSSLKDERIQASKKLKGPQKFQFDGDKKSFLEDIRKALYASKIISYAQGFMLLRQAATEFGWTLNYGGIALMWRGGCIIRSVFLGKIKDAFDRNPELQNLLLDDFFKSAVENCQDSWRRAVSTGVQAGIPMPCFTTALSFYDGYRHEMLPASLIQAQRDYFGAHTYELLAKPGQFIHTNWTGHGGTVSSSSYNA
Sequence of NAD(+) hydrolase SARM1 (Homo sapiens) (Q6SZW1 whole entry, looked up, the tested form may be a part): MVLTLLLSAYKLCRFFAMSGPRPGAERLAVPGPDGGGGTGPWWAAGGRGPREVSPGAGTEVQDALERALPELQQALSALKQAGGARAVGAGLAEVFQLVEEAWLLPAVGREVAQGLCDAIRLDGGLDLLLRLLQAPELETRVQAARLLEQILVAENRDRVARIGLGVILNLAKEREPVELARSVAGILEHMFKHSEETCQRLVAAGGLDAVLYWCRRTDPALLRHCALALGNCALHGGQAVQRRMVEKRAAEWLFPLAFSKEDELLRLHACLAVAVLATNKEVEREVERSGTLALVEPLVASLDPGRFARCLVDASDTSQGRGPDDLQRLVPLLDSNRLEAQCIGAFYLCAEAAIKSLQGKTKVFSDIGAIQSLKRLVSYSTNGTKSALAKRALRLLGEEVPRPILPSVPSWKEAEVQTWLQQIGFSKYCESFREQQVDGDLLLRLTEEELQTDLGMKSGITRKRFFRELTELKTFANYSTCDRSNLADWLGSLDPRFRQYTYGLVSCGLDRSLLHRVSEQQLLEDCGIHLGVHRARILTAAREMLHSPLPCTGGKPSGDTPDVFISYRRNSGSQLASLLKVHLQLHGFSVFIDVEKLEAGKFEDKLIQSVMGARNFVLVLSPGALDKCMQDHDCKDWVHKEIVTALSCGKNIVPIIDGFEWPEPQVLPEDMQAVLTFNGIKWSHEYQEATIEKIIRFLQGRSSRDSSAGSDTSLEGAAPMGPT

For CCOP(=S)(OCC)Oc1ccc2c(C)c(Cl)c(=O)oc2c1, the nuclear beta-catenin stimulation ([1]; at 10 µM) was 8.6% (inactive), the nuclear beta-catenin stimulation ([1]; stimulation, at 2 µM) was 1.6% and the insulin secretion stimulation [2] was -1.3% (inactive). For the same compound, the viability decrease [3] was -12.5% (inactive), the tube area decrease [4] was 41% (active) and the GLP1 secretion stimulation [5] was 2.3% (inactive). The inhibition of viability [6] was -16% (inactive), the viability decrease (inhibition) [7] was -55% (inactive) and the viability decrease (inhibition) [8] was -8.8% (inactive). For the same compound, the inhibition [9] was 6.24% (inactive), the red/green cell ratio (normalised) [10] was 1.09 (inactive) and the normalised cell number [10, 21] was 0.91. The normalised cell number [10, 22] was 0.99, the fold change ([11]; stronger effect = lower value) was 0.908 (inactive) and the fold change [11, 23] was 1.03. For the same compound, the cell count [11, 24] was 8520, the cell count [11, 25] was 9380 and the remaining NAD [12] was 10 nM (inactive). For the same compound, the luciferase signal [13] was 72 AU (inactive).
In the case of CCOP(=S)(OCC)Oc1cc(C)nc(C(C)C)n1, the nuclear beta-catenin stimulation ([1]; at 10 µM) is reported as -0.5% (inactive), the nuclear beta-catenin stimulation ([1]; stimulation, at 2 µM) is reported as 0.1% and the insulin secretion stimulation [2] is reported as 0.4% (inactive). The viability decrease [3] was -71.8% (inactive), the tube area decrease [4] was 0.2% (inactive) and the GLP1 secretion stimulation [5] was -1.4% (inactive). The inhibition of viability [6] was 11.6% (inactive), the viability decrease (inhibition) [7] was 34% (inactive) and the viability decrease (inhibition) [8] was 2.6% (inactive). For the same compound, the inhibition [9] was -22.8% (inactive), the red/green cell ratio (normalised) [10] was 1 (inactive) and the normalised cell number [10, 21] was 1. The normalised cell number [10, 22] was 1, the activity remaining [14] was 77.6% (inactive) and the fold change ([11]; stronger effect = lower value) was 0.932 (inactive). The fold change [11, 23] was 1.33, the cell count [11, 24] was 9160 and the cell count [11, 25] was 9830. For the same compound, the remaining NAD [12] was 10 nM (inactive).
CC(=O)[O][Hg][c]1ccccc1 gave a score [15] of -0.45, a cytochrome c release ratio [16] of 1.06 and an inhibition of aggregation [17] of -25.5%. For the same compound, the parasite load remaining [18] was 3.54% (inactive) and -0.265% (inactive), the viability [18] was 23.1% and 0.225% and the nuclear beta-catenin stimulation ([1]; at 10 µM) was 14.5% (inactive). For the same compound, the nuclear beta-catenin stimulation ([1]; stimulation, at 2 µM) was 13.2%, the insulin secretion stimulation [2] was 15.9% (inactive) and the viability decrease [3] was 103% (active). For the same compound, the tube area decrease [4] was 110% (active), the GLP1 secretion stimulation [5] was 49.8% (active) and the inhibition of viability [6] was 103% (active). For the same compound, the viability decrease (inhibition) [7] was 144% (active), the viability decrease (inhibition) [8] was 105% (active) and the inhibition [9] was -9.01% (inactive). The activity remaining [14] was -6.18% (active), the fold change ([11]; stronger effect = lower value) was 0.775 (inactive) and the fold change [11, 23] was 1.65. For the same compound, the cell count [11, 24] was 334, the cell count [11, 25] was 432 and the remaining NAD [12] was 63 nM (active). For the same compound, the luciferase signal [13] was 32 AU (inactive).
Work on NCCc1cc(O)c(O)cc1O yielded a score [15] of 1.88, a cytochrome c release ratio [16] of 0.92 and an inhibition of aggregation [17] of 55.6%. For the same compound, the parasite load remaining [18] was 70% (inactive) and 42.8% (inactive), the viability [18] was 70% and 87.6% and the nuclear beta-catenin stimulation ([1]; at 10 µM) was 2.4% (inactive). The nuclear beta-catenin stimulation ([1]; stimulation, at 2 µM) was 2.4%, the insulin secretion stimulation [2] was 1.2% (inactive) and the viability decrease [3] was -22.3% (inactive). The tube area decrease [4] was 18.6% (inactive), the GLP1 secretion stimulation [5] was -8.1% (inactive) and the inhibition of viability [6] was 15.3% (inactive). The viability decrease (inhibition) [7] was 142% (active), the viability decrease (inhibition) [8] was 78.2% (active) and the inhibition [9] was 13% (inactive). For the same compound, the red/green cell ratio (normalised) [10] was 1.14 (inactive), the normalised cell number [10, 21] was 1.02 and the normalised cell number [10, 22] was 1.17. For the same compound, the activity remaining [14] was 78.8% (inactive), the fold change ([11]; stronger effect = lower value) was 0.838 (inactive) and the fold change [11, 23] was 0.786. For the same compound, the cell count [11, 24] was 10500, the cell count [11, 25] was 12600 and the remaining NAD [12] was 10 nM (inactive). The luciferase signal [13] was 156 AU (inactive).
CC(C)(C)NCC(O)c1cc(Cl)c(N)c(Cl)c1 (stereo unspecified) gave a score [15] of 1.52, a cytochrome c release ratio [16] of 1.06 and an inhibition of aggregation [17] of 29.4%. For the same compound, the parasite load remaining [18] was 72.5% (inactive) and 86% (inactive) and 37.5% (inactive), the viability [18] was 109% and 74.6% and 102% and the nuclear beta-catenin stimulation ([1]; at 10 µM) was 0% (inactive). The nuclear beta-catenin stimulation ([1]; stimulation, at 2 µM) was 1.4%, the insulin secretion stimulation [2] was 3.8% (inactive) and the viability decrease [3] was -1.4% (inactive). For the same compound, the tube area decrease [4] was 13.7% (inactive), the GLP1 secretion stimulation [5] was 0.6% (inactive) and the inhibition of viability [6] was 24.9% (inactive). For the same compound, the viability decrease (inhibition) [7] was 15.4% (inactive), the viability decrease (inhibition) [8] was 10.4% (inactive) and the inhibition [9] was -5.11% (inactive). The red/green cell ratio (normalised) [10] was 1.04 (inactive), the normalised cell number [10, 21] was 1.05 and the normalised cell number [10, 22] was 1.09. The activity remaining [14] was 115% (inactive), the fold change ([11]; stronger effect = lower value) was 0.844 (inactive) and 0.889 (inactive) and the fold change [11, 23] was 1.23 and 1.3. For the same compound, the cell count [11, 24] was 8390 and 9780, the cell count [11, 25] was 9940 and 11000 and the z-score [19, 26] was 0.503 (inactive) and 0.285 (inactive). The z-score [19, 27] was 0.0878 and 0.551, the remaining NAD [12] was 10 nM (inactive) and the luciferase signal [13] was 44 AU (inactive). For the same compound, the z-score [20] was 0.41 (inactive).
For CC(=O)NC1CCSC1=O (stereo unspecified), the parasite load remaining [18] was 132% (inactive), the viability [18] was 109% and the nuclear beta-catenin stimulation ([1]; at 10 µM) was 2.9% (inactive). The nuclear beta-catenin stimulation ([1]; stimulation, at 2 µM) was 3%, the insulin secretion stimulation [2] was 0.7% (inactive) and the viability decrease [3] was -1% (inactive). The tube area decrease [4] was 8% (inactive), the GLP1 secretion stimulation [5] was -0.5% (inactive) and the inhibition of viability [6] was -4.73% (inactive). For the same compound, the viability decrease (inhibition) [7] was 12.1% (inactive), the viability decrease (inhibition) [8] was -3.7% (inactive) and the inhibition [9] was 18.8% (inactive). For the same compound, the red/green cell ratio (normalised) [10] was 0.96 (inactive), the normalised cell number [10, 21] was 1.05 and the normalised cell number [10, 22] was 1.02. The fold change ([11]; stronger effect = lower value) was 0.927 (inactive), the fold change [11, 23] was 0.928 and the cell count [11, 24] was 7880. For the same compound, the cell count [11, 25] was 8510, the z-score [19, 26] was -0.207 (inactive) and the z-score [19, 27] was -0.982. The remaining NAD [12] was 10 nM (inactive) and the luciferase signal [13] was 52 AU (inactive).
NC(=O)c1cc([N+](=O)[O-])cc([N+](=O)[O-])c1 gave a score [15] of 1.47, a cytochrome c release ratio [16] of 0.54 and an inhibition of aggregation [17] of 72.4%. For the same compound, the parasite load remaining [18] was 66.1% (inactive) and 34.1% (inactive), the viability [18] was 71.7% and 90.1% and the nuclear beta-catenin stimulation ([1]; at 10 µM) was -1.3% (inactive). The nuclear beta-catenin stimulation ([1]; stimulation, at 2 µM) was -1.6%, the insulin secretion stimulation [2] was 0.7% (inactive) and the viability decrease [3] was 30.5% (inactive). For the same compound, the tube area decrease [4] was -14.6% (inactive), the GLP1 secretion stimulation [5] was -0.8% (inactive) and the inhibition of viability [6] was 37.6% (inactive). For the same compound, the viability decrease (inhibition) [7] was 67.6% (active), the viability decrease (inhibition) [8] was 6.7% (inactive) and the inhibition [9] was 8.1% (inactive). The red/green cell ratio (normalised) [10] was 0.97 (inactive), the normalised cell number [10, 21] was 0.99 and the normalised cell number [10, 22] was 0.96. For the same compound, the activity remaining [14] was 116% (inactive), the fold change ([11]; stronger effect = lower value) was 0.831 (inactive) and the fold change [11, 23] was 2.03. The cell count [11, 24] was 10800, the cell count [11, 25] was 12900 and the remaining NAD [12] was 10 nM (inactive). The luciferase signal [13] was 40 AU (inactive).
